In PubChem BioAssay (EPA / NIEHS):
Several values for one entry are separate records, joined by “and”; a condition that tells them apart may be missing. Equal entries are not always repeated. Results filed as inconclusive are left out. A structure can be active in one record and inactive in another. Activity calls are given as the source filed them. How the source made its calls, unless noted: active means hit-call score of the fitted dose curve at least 0.9, where 1 is the maximum; inactive means score below 0.9.

Legend:
[1] = system: SRY-box transcription factor 17 (SOX17) Protein Expression, Deisenroth Lab, SOX17 (gene 64321); assay: CCTE_Deisenroth_DEVTOX-GLR_Endo_SOX17: CCTE's DevTox GLR-Endo Assay Evaluation of SRY-box transcription factor 17 (SOX17) Protein Expression, Deisenroth Lab (AID 2284413)
Summary of the method: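 Human RUES2-GLR cells carrying an inducible fluorescent reporter are differentiated in defined media for 48 h and dosed twice, 24 h apart. After fixation and nuclear staining, imaging yields SOX17+ cell percentage relative to 0.2% DMSO-treated differentiated cells.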

[2] = Tanguay_ZF_120hpf_MO24: Oregon State University Tanguay Lab 24 Hour Post-fertilization zebrafish Assay for Mortality (AID 2284389)
Summary of the method: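 Embryo death at 24 hpf was recorded as present or absent in Tropical 5D zebrafish, dechorionated at 4 hpf and dosed statically from 6 hpf (28C, 0.64% DMSO); 5 uM trimethyltin chloride served as positive control.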

[3] = Tanguay_ZF_120hpf_DP24: Oregon State University Tanguay Lab 24 Hour Post-fertilization zebrafish Assay for Delayed Development (AID 2284390)
Summary of the method: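 Scored at 24 hpf as a binary present/absent call of delayed development by brightfield, with dead embryos not assessed. Embryos (5D wild type, chorion removed with pronase at 4 hpf) dosed statically from 6 hpf at 28 C in 0.64% DMSO.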

[4] = Tanguay_ZF_120hpf_CRAN: Oregon State University Tanguay Lab 120 Hour Post-fertilization zebrafish Assay for Craniofacial Malformation (AID 2284397)
Summary of the method: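 Scoring of craniofacial malformation as a binary endpoint was done at 120 hpf by brightfield microscopy and was not done in dead embryos. Exposure was static, starting at 6 hpf, in dechorionated wild-type embryos held singly at 28C with 0.64% DMSO final.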

[5] = Tanguay_ZF_120hpf_AXIS: Oregon State University Tanguay Lab 120 Hour Post-fertilization zebrafish Assay for Axial Malformation (AID 2284398)
Summary of the method: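 Scoring was binary (present or absent) for body-axis defects, judged by brightfield imaging at 120 hpf in surviving larvae. Exposure was static at 28C from 6 hpf in chorion-free 5D wild-type embryos, with 0.64% DMSO vehicle.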

[6] = Tanguay_ZF_120hpf_MORT: Oregon State University Tanguay Lab 120 Hour Post-fertilization zebrafish Assay for Mortality (AID 2284399)
Summary of the method: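 Mortality, recorded present/absent via brightfield imaging at 24 and 120 hpf, in 5D zebrafish embryos exposed statically from 6 hpf after pronase chorion removal. Exposure at 28C, 0.64% DMSO vehicle, DMSO baseline.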

[7] = Tanguay_ZF_120hpf_EDEM: Oregon State University Tanguay Lab 120 Hour Post-fertilization zebrafish Assay for Edema Malformation (AID 2284400)
Summary of the method: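 Edema recorded as a binary endpoint under brightfield at 120 hpf, excluding embryos that died. Exposure was static, sealed, 28C, from 6 hpf in dechorionated wild-type larvae, final DMSO 0.64%, DMSO as baseline.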

[8] = Tanguay_ZF_120hpf_BRN: Oregon State University Tanguay Lab 120 Hour Post-fertilization zebrafish Assay for Brain Region Malformation (AID 2284402)
Summary of the method: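 Binary brightfield scoring of brain malformation at 120 hpf in 5D wild-type larvae, chorion removed with pronase at 4 hpf. Static exposure began at 6 hpf, 28C, sealed plates, DMSO 0.64% (vol/vol) as vehicle baseline.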

[9] = Tanguay_ZF_120hpf_TCHR: Oregon State University Tanguay Lab 120 Hour Post-fertilization zebrafish Assay for Touch Responsive (AID 2284403)
Summary of the method: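 Binary touch-response calls are made at 120 hpf in 5D wild-type zebrafish larvae. These larvae were dechorionated with pronase and exposed singly from 6 hpf in sealed, dark plates at 28 °C with 0.64% DMSO final; dead embryos are excluded.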

[10] = Tanguay_ZF_120hpf_ANY: Oregon State University Tanguay Lab 120 Hour Post-fertilization zebrafish Assay for Any Mortality and Malformation (AID 2284404)
Summary of the method: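 Dechorionated Tropical 5D wild-type embryos, one per well from 6 hpf, static exposure in sealed, dark plates at 28C until 120 hpf, 0.64% DMSO final. Brightfield scoring of mortality and malformations as binary presence/absence, pooling 13 morphology endpoints.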

[11] = CCTE_Padilla_ZF_Score.Craniofacial: CCTE's 144 Hour Post-fertilization zebrafish Assay Score for Craniofacial Malformation, Padilla Lab (AID 2284405)
Summary of the method: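 Craniofacial defects were scored at 6 dpf by two blinded observers using stereomicroscopy. Exposure of wild-type embryos began at 6–8 hpf in sealed wells of 10% Hanks' solution at 26C, with chemical removed by rinsing at 5 dpf.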

[12] = CCTE_Padilla_ZF_Score.Edema: CCTE's 144 Hour Post-fertilization zebrafish Assay Score for Edema Malformation, Padilla Lab (AID 2284406)
Summary of the method: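 Edema scored at 6 dpf by two blinded observers under a stereo microscope, in single outbred wild-type larvae exposed from 6-8 hpf in sealed wells (Hanks', 26C, 14:10 h light) and chemical-free after a 5 dpf rinse.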

[13] = CCTE_Padilla_ZF_Score.Spine: CCTE's 144 Hour Post-fertilization zebrafish Assay Score for Spine Malformation, Padilla Lab (AID 2284407)
Summary of the method: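 Spine malformation scored at 6 dpf by two independent blinded observers under stereomicroscope, after static sealed exposure from 6–8 hpf at 26C in Hanks' solution with rinse on 5 dpf. Positive-direction fit against DMSO control.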

[14] = CCTE_Padilla_ZF_Score.Swim_bladder: CCTE's 144 Hour Post-fertilization zebrafish Assay Score for Swim Bladder Malformation, Padilla Lab (AID 2284408)
Summary of the method: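 Swim bladder inflation scored at 6 dpf by two blinded observers under a stereo microscope. Exposure ran from 6–8 hpf in sealed wells of 10% Hanks' at 26C, with rinsing at 5 dpf; DMSO served as baseline.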

[15] = CCTE_Padilla_ZF_Score.Position: CCTE's 144 Hour Post-fertilization zebrafish Assay Score for Position, Padilla Lab (AID 2284409)
Summary of the method: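 Wild-type zebrafish embryos (with chorions) exposed singly from 6–8 hpf in sealed wells of Hanks' solution at 26C, rinsed at 5 dpf. At 6 dpf, blinded assessors scored abnormal water-column position by brightfield stereomicroscopy, relative to DMSO.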

[16] = CCTE_Padilla_ZF_Score.Living: CCTE's 144 Hour Post-fertilization zebrafish Assay Score for Viability, Padilla Lab (AID 2284410);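 further: larval death at 6 dpf judged by absent heartbeat or coagulation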
Summary of the method: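 Mortality at 6 dpf, judged as absent heartbeat or coagulation by two blinded observers, after sealed static exposure beginning at 6–8 hpf at 26C. Larvae were rinsed free of chemical at 5 dpf, and activity was fitted relative to DMSO.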

[17] = CCTE_Padilla_ZF_Score.General: CCTE's 144 Hour Post-fertilization zebrafish Assay Score for General Malformation, Padilla Lab (AID 2284411)
Summary of the method: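 Malformation, death and hatching were scored at 6 dpf by two blinded observers under a stereo microscope. Embryos were dosed singly from 6-8 hpf in sealed plates of 10% Hanks' at 26C and rinsed on 5 dpf; DMSO baseline.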

[18] = CCTE_Padilla_ZF_Score.Tail: CCTE's 144 Hour Post-fertilization zebrafish Assay Score for Tail Malformation, Padilla Lab (AID 2284414)
Summary of the method: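 Tail malformations were scored at 6 dpf by two blinded assessors under a stereo microscope. Chorionated embryos had been exposed from 6-8 hpf in sealed wells of 10% Hanks' at 26 C, then rinsed free of chemical at 5 dpf.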

[19] = CCTE_Padilla_ZF_Score.Blood_pooling: CCTE's 144 Hour Post-fertilization zebrafish Assay Score for Blood Pooling, Padilla Lab (AID 2284415)
Summary of the method: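 Blood pooling was scored at 6 dpf under a stereo microscope by two blinded assessors, fitted upward against DMSO. Single embryos were dosed at 6–8 hpf in 10% Hanks', kept sealed at 26C (14:10 h cycle) and rinsed at 5 dpf.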

[20] = system: SRY-box transcription factor 2 (SOX2) Protein Expression, Deisenroth Lab, SOX2 (gene 6657); assay: CCTE_Deisenroth_DEVTOX-GLR_Endo_SOX2: CCTE's DevTox GLR-Endo Assay Evaluation of SRY-box transcription factor 2 (SOX2) Protein Expression, Deisenroth Lab (AID 2284412; active means hit-call score of the fitted dose curve at least 0.9, where 1 is the maximum)
Summary of the method: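 Endpoint is percent SOX2-positive cells (SOX2+ count/total cells) minus 0.2% DMSO control, from high-content imaging of fixed, nuclear-stained RUES2-GLR cells. Dosing twice at 24 h intervals over 48 h differentiation, 1 nM–200 uM in 10 points.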

Measured: AC50

CC(O)CO (stereo not given)
inactive: [1]

OCCC(F)(F)C(F)(F)C(F)(F)C(F)(F)C(F)(F)C(F)(F)F
active: [11] 30.1 µM | [12] 16.5 µM | [14] 52.7 µM | [17] 2.19 µM
inactive: [2] | [3] | [4] | [5] | [6] | [7] | [8] | [9] | [10] | [13] | [15] | [16] | [18] | [19]

CCCCCCCCCCCCCC[N+](C)(C)C
inactive: [17]

CC1=C(/C=C/C(C)=C/C=C/C(C)=C/C(=O)O)C(C)(C)CCC1
active: [20] 16 µM | [1] 0.102 µM

FC(F)(I)C(F)(F)C(F)(F)C(F)(F)C(F)(F)C(F)(F)I
active: [11] 34.5 µM and 26.6 µM | [12] 19.1 µM and 5.34 µM | [13] 6.93 µM | [14] 10.9 µM and 8.3 µM | [15] 28 µM and 4 µM | [16] 88.8 µM | [17] 15.6 µM and 5.69 µM | [19] 28.6 µM and 3 µM
inactive: [13] | [16] | [18]

C[C@@H]1C[C@H]2[C@@H]3CCC4=CC(=O)C=C[C@]4(C)[C@@]3(F)[C@@H](O)C[C@]2(C)[C@@]1(O)C(=O)COP(=O)(O)O
inactive: [20] | [1]

C=C(C)C(=O)OCCC(F)(F)C(F)(F)C(F)(F)C(F)(F)C(F)(F)C(F)(F)F
inactive: [2] | [3] | [4] | [5] | [6] | [7] | [8] | [9] | [10] | [11] | [12] | [13] | [14] | [15] | [16] | [17] | [18] | [19]

OCCC(F)(F)C(F)(F)C(F)(F)C(F)(F)C(F)(F)C(F)(F)C(F)(F)C(F)(F)F
active: [16] 78.3 µM | [17] 88.8 µM
inactive: [2] | [3] | [4] | [5] | [6] | [7] | [8] | [9] | [10] | [11] | [12] | [13] | [14] | [15] | [18] | [19]

NCC(F)(F)C(F)(F)C(F)(F)C(F)(F)C(F)(F)C(F)(F)C(F)(F)F
inactive: [11] | [12] | [13] | [14] | [15] | [16] | [17] | [18] | [19]
